Records with an inconclusive call do not appear. A number with no mark means an inactive call. Activity calls are given as the source filed them. The call rests on the fitted dose curve; in most records, active means well fitted curve in either direction with a large enough effect (not every such curve was filed as active); inconclusive means small, poorly fitted or top-dose-only effect, or another doubt; inactive means flat fitted curve, though single readings scatter.
On the % scale 0 is the no-effect control and ±100 the full control effect.

The nature of this test: Stat Signaling Pathway (AID 446). The settings on record: ME-180 (cervical carcinoma) SIE beta-lactamase reporter, IL-6 stimulated, 5 h; series mostly up to 17.2 µM; activity, negative = inhibition: at the top concentration. How it is done:
NCGC Assay Overview: The IL-6/STAT signaling pathway was assayed in ME-180 cervical carcinoma cells by a beta-lactamase reporter gene controlled by a STAT Inducible Element (SIE). This reporter is induced by IL-6 at 40 pM AC50 and inhibited by the pan JAK inhibitor, 2-(1,1-Dimethylethyl)-9-fluoro-3,6-dihydro-7H-benz[h]-imidaz[4,5-f]isoquinolin-7-one, at approximately 10 nM AC50. Plated cells were incubated overnight and on the following day, stimulated with 40 pM IL-6 for 5 hrs. The assay was screened at the AC50 of IL-6 activation to identify both inhibitors and activators of IL-6/STAT signaling.
NCGC Assay Protocol Summary: Cells were trypsinized, washed in assay medium (AM, OPTI MEM with 0.5% fetal bovine serum, 0.1 mM nonessential amino acids, 1 mM sodium pyruvate, 10mM HEPES pH 7.3, 100U/ml penicillin, and 100 ug/ml streptomycin) and suspended at 6 x 10e5/ml in AM. Approximately […] cells in 5 uL/well was dispensed into 1536 well plates and the cells were incubated overnight at 37 C. 23 nL of compound were delivered by a pin tool and 1 uL of IL-6 (40 pM final concentration in AM) was added. After centrifugation at 1000 rpm for less than a minute, plates were incubated at 37C for 5 hrs. One uL of detector mix (LiveBLAzerTM, Invitrogen) was added, the plates incubated at room temperature for 2.5 hrs, and fluorescence intensity at 460 and 530 nm emission was measured at 405 nm excitation by an Envision (Perkin Elmer) or Safire II (Tecan). Data were normalized by GeneData to the controls for AC90 stimulation (300 pM IL-6) and to AC90 inhibition (125 nM Jak inhibitor, 40 pM IL-6 in AM).
As to `CCCCC(=O)O[C@H]1CC[C@H]2[C@@H]3CCc4cc(O)ccc4[C@H]3CC[C@]12C`, the “activity, negative = inhibition” value was -4.95%. In the case of `Cc1ncc(C[n+]2csc(CCO)c2C)c(N)n1`, the “activity, negative = inhibition” value was 1.25%. In the case of `N[C@@H](Cc1cc(I)c(Oc2ccc(O)c(I)c2)c(I)c1)C(=O)O`, the “activity, negative = inhibition” value is 2.12%. With `CC1(C)S[C@@H]2[C@H](NC(=O)C3(N)CCCCC3)C(=O)N2[C@H]1C(=O)O`, the “activity, negative = inhibition” value is -6.21%. For the compound `Cc1cccc(C)c1NC(=O)C1CCCCN1C` (stereo not drawn), the “activity, negative = inhibition” value is 0.849%.

`Cn1nnnc1SCC1=C(C(=O)O)N2C(=O)[C@@H](NC(=O)[C@H](O)c3ccccc3)[C@H]2SC1`: the “activity, negative = inhibition” value was -3.5%. On to `Nc1ccc(N=Nc2ccccc2)c(N)n1`, for which the “activity, negative = inhibition” value was -16.4%.

With `CCc1cn([C@H]2C[C@H](O)[C@@H](CO)O2)c(=O)[nH]c1=O`, the “activity, negative = inhibition” value is -4.25%. In the case of `O=C(O)c1ccc(OCCn2ccnc2)cc1`, the “activity, negative = inhibition” value is 6.49%. For the compound `CCCC(CCC)C(=O)OC1C[C@H]2CC[C@@H](C1)[N+]2(C)C` (stereo partly drawn), the “activity, negative = inhibition” value was 3.53%. As for `CC(=O)[C@H]1CC[C@H]2[C@@H]3C=CC4=CC(=O)CC[C@@]4(C)[C@H]3CC[C@]12C`, the “activity, negative = inhibition” value is -4.97%. As for `Cn1cc(NC(=O)c2cc(NC(=O)c3cc(NC=O)cn3C)cn2C)cc1C(=O)NCCC(=N)N`, the “activity, negative = inhibition” value was 10.3%. With `O=C1NCCN1c1ncc([N+](=O)[O-])s1`, the “activity, negative = inhibition” value was -7.76%.

In the case of `Oc1ccc(/C=C/c2cc(O)cc(O)c2)cc1`, the “activity, negative = inhibition” value is -18.1%. `Cc1cc(C)c(NC(=O)C[C@H](CC(=O)O)c2cccc3ccccc23)c(C(=O)N2CCC3(CCCC3)CC2)c1`: the “activity, negative = inhibition” value was -21.8% [at 38 µM]. Same read-out and setting: to `O=C(O)CCC(=O)c1ccc(-c2ccccc2)cc1` belongs -3.69%; to `CNC(=O)c1c(I)c(C(=O)NCC(=O)Nc2c(I)c(C(=O)O)c(I)c(C(=O)NCCO)c2I)c(I)c(N(C)C(C)=O)c1I`, -6.57%; to `CN1CCc2c(c3ccccc3n2Cc2ccccc2)C1`, 4.54%. Regarding `CC(=O)N=c1sc(S(N)(=O)=O)nn1C`, the compound was classed as inactive. Take `N[C@H](CC(=O)O)C(=O)O`: the “activity, negative = inhibition” value was 18.6% [at 38 µM]. For the compound `CC(=O)Oc1cccc2c1C(=O)c1c(OC(C)=O)cc(C(=O)O)cc1C2=O`, the “activity, negative = inhibition” value was 9.11%. As for `CCCOc1cc(N)ccc1C(=O)OCCN(CC)CC`, the “activity, negative = inhibition” value is 7.68%. Take `COc1cc(S(C)=O)ccc1-c1nc2ncccc2[nH]1` (stereo not drawn): the “activity, negative = inhibition” value was 0.345%.

`O=P(O)(O)OP(=O)(O)O`: the “activity, negative = inhibition” value was -5.06% [at 7.69 µM]. The same measure, in the same setting: as for `CN(CCO)CC(O)Cn1cnc2c1c(=O)n(C)c(=O)n2C` (stereo not drawn) (tested in a mixture with another compound), the figure is 9.14%.

On to `CCSc1ccc2c(c1)N(CCCN1CCN(C)CC1)c1ccccc1S2`, for which the “activity, negative = inhibition” value is -7.41%. For the compound `CC(=O)Oc1cc(C(F)(F)F)ccc1C(=O)O`, the “activity, negative = inhibition” value is 5.53%. As to `O=C(O)Cc1cc(I)c(Oc2ccc(O)c(I)c2)c(I)c1`, the result was inactive.

Source of the values: PubChem BioAssay (NCATS).
